From PubChem BioAssay (NCATS)
Records with an inconclusive call do not appear. Unmarked numbers belong to inactive results. Active and inactive are the calls of the source. Calls follow the shape of the dose curve; as a rule, active = well fitted curve in the direction sought with a large enough effect; inconclusive = small, poorly fitted or top-dose-only effect, or another doubt; inactive = no such curve, though single readings can be large; an effect the other way counts as inactive or inconclusive.

system: Zika virus NS2B-NS3 protease; test: Primary screen GU AMC qHTS for Zika virus inhibitors (AID 1347154); conditions: Zika NS2B-NS3 unlinked protease, AMC fluorogenic substrate; series mostly up to 54.1 µM; activity change, negative = inhibition: at the top concentration;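 also: 0% = no-inhibitor control and -100% = no-enzyme control; nearly all actives have a fitted effect of over 70% in size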
Method in brief: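 Fluorogenic AMC-substrate cleavage by noncovalent NS2B-NS3 protease complex (25 nM, pH 8.0 Tris buffer with Tween 20) followed for 15 minutes at room temperature (~20% conversion). Percent inhibition from ex340/em450 signal change, fitted by 4-parameter Hill equation.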

Compound	activity change, negative = inhibition	Potency
NCc1cccnc1	5.09%	–
Cc1cccc(Cc2cnc[nH]2)c1C	1.44%	–
CN(C)CCc1c[nH]c2ccccc12	-1.19% [at 194 µM]	–
Cc1ccc(N=CN(C)C=Nc2ccc(C)cc2C)c(C)c1	-6.81%	–
COc1ccc2[nH]cc(CCN(C(C)C)C(C)C)c2c1	1.77% [at 104 µM]	–
C[N+](C)(C)CCOC(=O)C(O)(c1ccccc1)c1ccccc1	-7.6%	–
C[C@@H]1CC[C@H]2[C@@H](C)C(=O)O[C@@H]3O[C@@]4(C)CC[C@@H]1[C@]32OO4	4.78%	–
CCOC(=O)c1cncn1C(C)c1ccccc1 (configuration not stated)	-3.2%	–
Oc1ccc2[nH]cc(CCCCN3CC=C(c4ccccc4)CC3)c2c1	–	inactive
CC(CC(C(N)=O)(c1ccccc1)c1ccccc1)N(C)C (configuration not stated)	4%	–
CCc1cc(OC)c(C[C@H](C)N)cc1OC	-0.715% [at 104 µM]	–
COc1ccc2c3c1O[C@H]1[C@@H](O)C=C[C@H]4[C@@H](C2)N(C)CC[C@@]341	5.13% [at 104 µM]	–
CC(CC(C#N)(c1ccccc1)c1ccccc1)N(C)C (configuration not stated)	0.532% [at 104 µM]	–
ClCCCN1CCN(c2cccc(Cl)c2)CC1	-0.166%	–
Sc1ccccc1Cl	-0.645%	–
CCCCC1C(=O)NC(=O)N(C2CCCCC2)C1=O (configuration not stated)	-6.03%	–
CCCOC(=O)Cc1ccc(OCC(=O)N(CC)CC)c(OC)c1	-6.4%	–
COc1cc(CC(C)N)cc2c1OCO2 (configuration not stated)	-0.106% [at 104 µM]	–
COP(=O)(OC)C(O)C(Cl)(Cl)Cl (configuration not stated)	-0.777%	–

Compound	activity change, negative = inhibition	Potency
O=c1n(Cl)c(=O)n(Cl)c(=O)n1Cl	-2.28%	–
CCCC[N+]1(C)[C@@H]2CC(OC(=O)[C@H](CO)c3ccccc3)C[C@H]1[C@@H]1O[C@@H]12 (some centres not stated)	4.98%	–
CCC1(c2ccccc2)CCC(=O)NC1=O (configuration not stated)	-2.05%	–
O=C(CCCN1CCC(n2c(=O)[nH]c3ccccc32)CC1)c1ccc(F)cc1	-2.96%	–
O=C(CCCCl)c1ccc(F)cc1	-7.59%	–
C[C@]12CC[C@H](O)CC1=CC[C@@H]1[C@@H]2CC[C@]2(C)C(=O)CC[C@@H]12	3.05%	–
CNC(=O)NC(O)C(Cl)(Cl)Cl (configuration not stated)	-0.312%	–
O=C(N[C@H]1N=C(c2ccccc2F)c2cccc3c2N(CC3)C1=O)c1cc2ccccc2[nH]1	-13.4%	–
CC[C@H]1C[C@H]2[C@@H]3CCC4=CC(=O)CC[C@@H]4[C@H]3CC[C@]2(C)[C@H]1O	-1.59%	–
CCN(CC)CCOC(=O)C(C)(c1ccccc1)c1ccccc1	4.46%	–
O=C(O)CCCCCCNC1c2ccccc2CCc2ccccc21	-4.43%	–
CCOC(=O)c1ncn2c1CN(C)C(=O)c1c(I)cccc1-2	-3.31%	–
CCCC(C)C1(CC)C(=O)N=C(S)NC1=O (configuration not stated)	-3.99%	–
CCOC(=O)NC(C)(C)Cc1ccc(Cl)cc1	-5.58%	–
CC#C[C@]1(O)CC[C@H]2[C@@H]3C[C@H](C)C4=CC(=O)CC[C@]4(C)[C@H]3CC[C@@]21C	-8.72%	–
CC(C)[N+](C)(CCC(C(N)=O)(c1ccccc1)c1ccccc1)C(C)C	-7.41%	–
CCC1(CC)C(=O)NC(=O)NC1=O	-1.85%	–
O=C(N[C@@H]1N=C(c2ccccc2F)c2cccc3c2N(CC3)C1=O)c1cc2ccccc2[nH]1	-12.5%	–

system: Zika virus NS2B-NS3 protease (linked construct); test: Primary screen NINDS Rhodamine qHTS for Zika virus inhibitors (AID 1347160); conditions: purified NS2B-NS3 protease, Rhodamine110 substrate fluorescence; series mostly up to 57.1 µM; activity change, negative = inhibition: at the top concentration; also: nearly all actives have a fitted effect of over 55% in size; as to activity change, negative = inhibition: % is scaled to controls: 0 for no effect and ±100 for the full control effect
Method in brief: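 In 10 mM Tris-HCl pH 8.0 containing 0.01% Tween 20, linked NS2B-NS3 protease (25 nM final) is exposed to test compounds for 15 min. Cleavage of 1.5 microM Rhodamine110 substrate is tracked by fluorescence over 15 min.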

Compound	activity change, negative = inhibition	outcome
CN(C)CCc1c[nH]c2ccccc12	30% [at 112 µM]	–
CCOC(=O)c1cncn1C(C)c1ccccc1 (configuration not stated)	-8.85%	–
CCCCC1C(=O)NC(=O)N(C2CCCCC2)C1=O (configuration not stated)	–	inactive
CCCC[N+]1(C)[C@@H]2CC(OC(=O)[C@H](CO)c3ccccc3)C[C@H]1[C@@H]1O[C@@H]12 (some centres not stated)	-1.11%	–
C[C@]12CC[C@H](O)CC1=CC[C@@H]1[C@@H]2CC[C@]2(C)C(=O)CC[C@@H]12	17.7%	–
O=C(N[C@H]1N=C(c2ccccc2F)c2cccc3c2N(CC3)C1=O)c1cc2ccccc2[nH]1	-5.66%	–
CC[C@H]1C[C@H]2[C@@H]3CCC4=CC(=O)CC[C@@H]4[C@H]3CC[C@]2(C)[C@H]1O	14.8%	–
O=C(O)CCCCCCNC1c2ccccc2CCc2ccccc21	5.76%	–
CCOC(=O)c1ncn2c1CN(C)C(=O)c1c(I)cccc1-2	7.75%	–
CCOC(=O)NC(C)(C)Cc1ccc(Cl)cc1	19.1%	–
